Among the data in PubChem BioAssay are inhibition values, retold here.

A number with no mark means an inactive call. Some of the results follow. Activity calls are given as the source filed them. Rule as the data show it, unless noted: active = inhibition above about 13%; inactive = the rest.

The first test has as its system transactivating tegument protein VP16 (Human herpesvirus 1). The test can be described thus: compounds suppressing VP16-driven luciferase signal – cell-based, luminescence, single concentration, counter-screen for SRC2 inhibitor project (AID 652007; in the data active = inhibition above about 36%). Particulars: cell-based VP16 transactivation luciferase reporter, at 8.9 µM, active compounds read high.
As usually defined, the inhibition is the drop in the measured response relative to a control, in per cent. Consider `O=C(OC12CC3CC(CC(C3)C1)C2)c1ccc(NCc2cc(O)ccc2O)cc1`, for which the inhibition is 95.5% (active).

In the case of `CCc1ccc(N(CC)c2ncnc3nc[nH]c23)cc1`, the inhibition was 4.69%.

In the case of `COc1cc(SC)ccc1C(=O)Nc1nc(C)cs1`, the inhibition is 50.1% (active).

In another test the target is Nuclear receptor coactivator 2 (Homo sapiens) (UniProt Q15596). The test can be described thus: inhibition of GAL4-SRC2 driven luciferase expression – cell-based, luminescence, HEK293, triplicate, confirmation (AID 652008;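 active = mean inhibition above 46.5%, the solvent-only control mean plus 3 SD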;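 also: 0% = DMSO-treated cells and 100% = Gossypol at 36 µM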). The following applies: HEK293 GAL4-SRC2 luciferase reporter, at 8.9 µM, active compounds read high. A general note: Reporter assays use an easily measured gene product as a stand-in for the process of interest.
Nuclear receptor coactivator 2 (Homo sapiens), sequence (Q15596 whole entry, looked up, the tested form may be a part): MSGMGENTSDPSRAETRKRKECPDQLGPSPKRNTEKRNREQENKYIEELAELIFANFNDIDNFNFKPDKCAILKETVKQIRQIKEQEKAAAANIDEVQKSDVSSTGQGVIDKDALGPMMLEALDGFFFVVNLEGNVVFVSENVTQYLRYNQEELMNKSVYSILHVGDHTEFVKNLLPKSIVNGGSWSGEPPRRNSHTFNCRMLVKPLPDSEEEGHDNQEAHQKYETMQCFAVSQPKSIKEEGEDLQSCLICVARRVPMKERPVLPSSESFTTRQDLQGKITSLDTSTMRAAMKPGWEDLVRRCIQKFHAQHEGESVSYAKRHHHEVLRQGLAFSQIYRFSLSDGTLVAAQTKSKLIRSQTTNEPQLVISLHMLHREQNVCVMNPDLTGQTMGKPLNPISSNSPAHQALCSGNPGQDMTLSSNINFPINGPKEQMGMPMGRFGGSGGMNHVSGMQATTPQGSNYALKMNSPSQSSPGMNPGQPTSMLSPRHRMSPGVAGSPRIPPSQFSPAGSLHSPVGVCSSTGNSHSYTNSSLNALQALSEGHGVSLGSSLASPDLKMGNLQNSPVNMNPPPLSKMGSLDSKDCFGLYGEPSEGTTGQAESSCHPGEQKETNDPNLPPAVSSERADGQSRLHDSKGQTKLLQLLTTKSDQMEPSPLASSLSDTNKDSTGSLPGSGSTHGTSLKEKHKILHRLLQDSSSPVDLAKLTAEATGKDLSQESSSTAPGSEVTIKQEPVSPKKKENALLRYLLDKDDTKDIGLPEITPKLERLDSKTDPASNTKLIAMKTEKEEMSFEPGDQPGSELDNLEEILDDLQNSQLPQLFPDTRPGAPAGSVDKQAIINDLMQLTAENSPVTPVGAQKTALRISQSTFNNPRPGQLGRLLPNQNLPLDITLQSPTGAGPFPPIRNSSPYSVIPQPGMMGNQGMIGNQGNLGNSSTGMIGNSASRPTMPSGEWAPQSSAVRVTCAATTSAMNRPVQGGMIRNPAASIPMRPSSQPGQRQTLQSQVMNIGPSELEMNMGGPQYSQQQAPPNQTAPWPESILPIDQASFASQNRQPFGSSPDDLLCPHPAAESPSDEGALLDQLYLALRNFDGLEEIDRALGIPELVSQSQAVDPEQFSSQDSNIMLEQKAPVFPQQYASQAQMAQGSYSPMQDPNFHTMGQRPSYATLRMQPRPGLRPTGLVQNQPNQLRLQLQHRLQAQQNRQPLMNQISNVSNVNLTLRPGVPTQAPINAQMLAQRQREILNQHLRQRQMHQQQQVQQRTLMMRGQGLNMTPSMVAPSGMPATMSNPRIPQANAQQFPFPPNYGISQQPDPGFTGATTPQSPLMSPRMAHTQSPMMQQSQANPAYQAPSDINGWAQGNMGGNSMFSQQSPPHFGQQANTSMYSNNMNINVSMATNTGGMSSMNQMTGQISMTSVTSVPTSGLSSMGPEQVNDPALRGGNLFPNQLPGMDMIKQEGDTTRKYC
For the molecule `O=C(OC12CC3CC(CC(C3)C1)C2)c1ccc(NCc2cc(O)ccc2O)cc1`, the inhibition was 96.4% (active).

On to `CCc1ccc(N(CC)c2ncnc3nc[nH]c23)cc1`, for which the inhibition was 50.7% (active).

As for `COc1cc(SC)ccc1C(=O)Nc1nc(C)cs1`, the inhibition is 75.4% (active).

System in another test: not listed separately
Briefly: VP16-driven transactivation reporter suppression – cell-based, luminescence, HEK293, counter-screen for COUP-TFII antagonist project (AID 687007). Particulars: HEK293 Gal4-VP16 luciferase reporter, at 8.5 µM, active compounds read high.
As to `C=CCC1(CC=C)CCCN1C(=O)c1cc(COc2ccc(-n3cncn3)cc2)on1`, the inhibition was -1.01%.

For the molecule `O=C(OC12CC3CC(CC(C3)C1)C2)c1ccc(NCc2cc(O)ccc2O)cc1`, the inhibition is 79.4% (active).

Regarding `CC(=O)Nc1ccc(-c2csc(NC(=O)Nc3ccccc3)n2)cc1`, the inhibition was -18.8%.

In the case of `O=c1oc2ccccc2cc1-c1cn(-c2ccccc2)c(=S)[nH]1`, the inhibition was 46.9% (active).

In the case of `CCc1ccc(N(CC)c2ncnc3nc[nH]c23)cc1`, the inhibition is -1.24%.

As for `COc1cc(SC)ccc1C(=O)Nc1nc(C)cs1`, the inhibition was 46.4% (active).
